A selection: hits, their analogues and other compounds. The true share with any hit is near 3.5%.
BoNT-F LC inh: BoNT/F light chain protease inhibitors, primary screen, biochemical, flow cytometry, MLPCN library; Botulinum neurotoxin type F light chain protease (Clostridium botulinum); Multiplex microsphere protease cleavage assay; inhibition, % at 10 µM; 0.22% of 360,000 active; in the data active = inhibition above about 35%, passing the limit was not always enough; inconclusive = no clear call, values can overlap the other calls; also: plate controls were buffer without enzyme for full effect and enzyme alone for no effect
BJeLR viability: MLPCN primary cell-based screen for lethality selective to Ras in HRASV12 cells. 0.17% of 300,000 active. inhibition, % (test concentration not listed). BJeLR (HRASV12) viability, CellTiter-Glo ATP luminescence, 48 h. AID 1554, 2009; in the data active = inhibition above about 50%; inconclusive = no clear call, values can overlap the other calls
BoNT A protease: BoNT/A light chain protease inhibitors, primary screen, biochemical, flow cytometry, MLPCN library | Botulinum neurotoxin type A light chain protease (Clostridium botulinum A str. ATCC 3502) | multiplex microsphere protease substrate cleavage | inhibition, % at 10 µM | 0.17% of 360,000 active; also: plate controls were buffer without enzyme for full effect and enzyme alone for no effect
Autofluor counter: compound fluorescence in toxin protease inhibitor counterscreen; 3.1% of 360,000 active; AID 624483; fluorescence intensity (no concentration beside the values); compound autofluorescence counterscreen, microsphere flow cytometry; active compounds read high; in the data active = fluorescence intensity above about 16000; inconclusive = no clear call, values can overlap the other calls
Anthrax LF inh2: Bacillus anthracis LF protease inhibitors, primary screen, biochemical, multiplex microsphere, MLPCN library. Lethal factor (Bacillus anthracis), P15917. multiplex microsphere protease cleavage assay. 0.12% of 360,000 active. inhibition, % at 10 µM; also: plate controls were buffer without enzyme for full effect and enzyme alone for no effect
Target sequence (P15917 whole entry, looked up): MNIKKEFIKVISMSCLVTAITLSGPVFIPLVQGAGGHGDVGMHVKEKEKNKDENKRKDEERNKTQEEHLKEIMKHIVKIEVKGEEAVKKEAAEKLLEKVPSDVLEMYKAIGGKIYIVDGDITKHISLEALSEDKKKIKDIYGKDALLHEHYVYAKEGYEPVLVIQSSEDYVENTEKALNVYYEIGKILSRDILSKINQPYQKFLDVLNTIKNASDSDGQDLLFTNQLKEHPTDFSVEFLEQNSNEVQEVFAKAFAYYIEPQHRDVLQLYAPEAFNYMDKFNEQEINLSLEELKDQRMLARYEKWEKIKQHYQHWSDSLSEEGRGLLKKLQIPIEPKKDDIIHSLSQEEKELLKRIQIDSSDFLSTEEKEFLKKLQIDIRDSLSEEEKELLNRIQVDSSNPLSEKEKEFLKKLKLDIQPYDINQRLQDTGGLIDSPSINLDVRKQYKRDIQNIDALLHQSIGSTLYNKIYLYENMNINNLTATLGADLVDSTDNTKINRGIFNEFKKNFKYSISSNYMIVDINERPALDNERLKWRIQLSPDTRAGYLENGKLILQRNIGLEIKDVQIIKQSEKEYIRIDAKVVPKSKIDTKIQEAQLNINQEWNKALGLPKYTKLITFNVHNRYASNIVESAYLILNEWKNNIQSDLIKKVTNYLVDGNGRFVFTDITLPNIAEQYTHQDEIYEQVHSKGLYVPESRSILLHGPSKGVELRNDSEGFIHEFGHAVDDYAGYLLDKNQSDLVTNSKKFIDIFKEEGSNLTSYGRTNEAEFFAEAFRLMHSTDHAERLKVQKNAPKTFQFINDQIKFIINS
* marks the source's active call; other numbers are inactive results; ? = inconclusive; / = not tested or not shown; ! = not confirmed by another sample. Rule as the data show it, unless noted: active = inhibition above about 30%; inconclusive = no clear call, values can overlap the other calls; inactive = below that.

SMILES	BoNT-F LC inh	BJeLR viability	BoNT A protease	Autofluor counter	Anthrax LF inh2
COc1ccc(N(CC(=O)NCCSC2CCCCC2)S(C)(=O)=O)c(OC)c1	-10	-11	?	18476*	-1
Cc1nc(Oc2ccc(Cl)cc2)c2oc3ccccc3c2n1	-1	-5	?	20568*	1
CNc1nc(-c2ccccc2)nnc1C(F)(F)F	0	1	?	22123*	-2
COC(=O)C[C@H]1c2cc(F)ccc2S(=O)(=O)N1Cc1ccccc1	2	12	0	3962	-5
COc1ccccc1C(=O)NC(C)C(c1cccs1)N1CCN(C)CC1 (configuration not stated)	1	6	0	23363*	-1
Cc1ccc(C2CC(=O)C(C=NCCN3CCN(C(=S)Nc4ccccc4)CC3)=C(O)C2)cc1 (configuration not stated)	0	5	-1	2215	1
CC1CN(C(=O)CNC(=O)COc2ccccc2)CC(C)O1 (configuration not stated)	-12	/	-1	3812	1
CCN1C/C(=C/c2ccc(OC)c(O)c2)C(=O)/C(=C/c2ccc(OC)c(O)c2)C1	-8	55*	0	3242	-3
COc1cc(Br)c(C(C)NC(=O)c2ccccc2)cc1OC (configuration not stated)	-4	-12	-2	21305*	-2
O=C(OCc1nc2ccccc2s1)c1ccc(Br)s1	-3	0	-1	23134*	2
CC1(Cc2ccc(C(F)(F)F)o2)C(=O)Nc2cc(-c3ccc(F)cc3F)ccc21 (configuration not stated)	2	/	0	3403	-2
COc1ccc2c(c1)CCC1C2=NN(/C(C)=C/C(C)=O)C1c1cccc(F)c1 (configuration not stated)	24	-4	-25	62503*	6
C[C@H](CO)N1C[C@H](C)[C@@H](CN(C)Cc2ccc(-c3ccccc3)cc2)OCc2cnnn2CCCC1=O	1	/	0	3450	-9
CCCCC(C(=O)NCCC(C)C)N(CCCN1CCOCC1)C(=O)c1snc(C(N)=O)c1N (configuration not stated)	0	3	0	20769*	1
CC(=O)c1ccc(OCCCC(=O)NC2=NCCS2)cc1	-7	6	?	23568*	-3
CCCN(CCO)Cc1ccc(Cl)c(Cl)c1	4	11	0	7961	-2
COc1ccc(S(=O)(=O)N2CCN(CC(=O)Nc3cc(OC)cc(OC)c3)CC2)cc1	7	-3	0	2667	0
O=C(O)c1[nH]c2ccccc2c1CC(=O)N1CCOCC1	1	-12	2	19170*	2
Cc1ccc(-c2nnc(CSc3nnc(C)s3)o2)cc1	2	-5	1	22331*	-2
COc1cc(/C=N/N2CCN(c3ccccc3OC)CC2)ccc1O	0	-7	?	16130*	-5
Cc1ccc(-n2c(N)c(C(=O)N3CCCCC3)sc2=S)cc1	/	-4	/	/	/
CCc1c(C)c2ccc(O)c(CN(C)C)c2oc1=O	1	14	2	22113*	0
Cc1nn(-c2ccc(N3CCOCC3)nn2)c(C)c1CCC(=O)NCc1ccccc1F	-1	6	-1	5682	-2
CCOC(=O)CCC(=O)Nc1ccc([N+](=O)[O-])cc1C	-4	4	0	4148	0
O=C(O)c1ccc(-c2cccc(Cl)c2)o1	3	0	?	23409*	0
SMILES	BoNT-F LC inh	BJeLR viability	BoNT A protease	Autofluor counter	Anthrax LF inh2
O=C(Nc1nc2ccc(S(=O)(=O)N3CCCCC3)cc2s1)c1cccnc1	6	-3	6	21943*	-7
O=C(c1cc2ccccn2n1)N1CCN(c2cccc(C(F)(F)F)c2)CC1	0	-7	0	20114*	0
CCc1cc(C(=O)Nc2cc(S(=O)(=O)N3CCCCC3)ccc2N2CCN(C)CC2)sc1C	-3	/	-1	2996	-4
CN1CCCN(c2cc(-c3ccc4ccccc4c3)nc3ccnn23)CC1	-151	/	7	1174	-145
Cc1cc(C)c(C(=O)c2ccc(C(=O)N(C(C)C)C(C)C)cc2)c(C)c1	-4	-8	-6	22394*	0
Nn1c(SCc2nc3ccccc3[nH]2)nnc1-c1cccnc1	0	6	0	22326*	-2
CC(=O)Nc1ccc(C(=O)N2CCCC(c3cc(C(=O)NCc4ccc(F)cc4)no3)C2)cc1 (configuration not stated)	0	/	-1	3748	2
CC1(C(=O)NS(=O)(=O)c2cccc(F)c2)CCN1C(=O)CC1CCCC1 (configuration not stated)	2	/	0	3768	-7
O=C(Nc1cccc(Cl)c1)c1ccc(NC2=NC3CS(=O)(=O)CC3S2)cc1 (configuration not stated)	0	1	0	5203	8
COc1ccc(C2=NOC(C(=O)N3CCCCCC3)C2)cc1OC (configuration not stated)	-7	8	0	11367	-4
Nc1ncnc2nc(SCCN3CCCCC3)[nH]c12	0	2	0	16379*	-2
Cc1cccc(OCCCC(=O)NCc2ccco2)c1	-1	-17	?	17050*	1
O=C(O)CSc1nnc(Cn2c(=O)sc3ccccc32)n1-c1cccc(Cl)c1	7	-3	7	20449*	-8
CC1CN(C(=O)CCNS(=O)(=O)c2ccc(Br)cc2)CC(C)O1 (configuration not stated)	/	-2	/	/	/
Cc1ccc(C(C(=O)NC2CCCCC2)N(CCCN2CCOCC2)C(=O)c2snc(C(N)=O)c2N)cc1 (configuration not stated)	-10	-5	-4	3748	-11
COc1ccc(N2CCN(C(=O)COC(=O)c3ccco3)CC2)cc1	-7	1	-4	4606	0
Cc1ccc(OCC(=O)NN2C(=O)c3ccccc3C2=O)cc1	-10	2	0	6199	-4
O=C(COC(=O)CCN1C(=O)/C(=C\C=C\c2ccccc2)SC1=S)Nc1ccc(Br)cc1	14	-6	41*	4781	27
Cn1c(-c2ccccc2)c(Sc2ccccc2)c2cc(-c3ccc4[nH]ccc4c3)ccc21	-4	/	0	5087	-1
Nc1nc(C2CC(=O)OC23CCCCC3)cs1 (configuration not stated)	14	8	0	3585	-1
CC(C)c1ccccc1NC(=O)COC(=O)CCN1C(=O)/C(=C\C=C\c2ccccc2)SC1=S	6	-14	40*	2544	18
COc1cc(NC(=O)c2ccc(C(C)(C)C)cc2)c(OC)cc1NC(=O)CN1CCCCC1	-3	9	-1	4808	1
COc1ccc(/C(C)=N/NC(=O)CNC(=O)c2ccco2)c(OC)c1	1	-2	-2	5441	0
CCC1C(c2ccccc2)N(C)C(c2ccccc2)CC1(O)c1ccccc1 (configuration not stated)	2	-4	-1	3058	-2

High-throughput results deposited in PubChem BioAssay by several laboratories.
